Screening results from PubChem BioAssay.
Rows were chosen to be rich in hits. Some 19% of all compounds tested hit in one or more screens of this group.
TDP1 cell noCPT: qHTS for Inhibitors of human tyrosyl-DNA phosphodiesterase 1 (TDP1): qHTS in cells in absence of CPT. DT40 Tdp1-/- hTDP1 cells, no CPT, ATP luminescence, 48 h. Potency, µM (series often up to 46.2 µM), hits mostly inhibitors. 420,000 tested, 15% active. AID 686978, 2013; further: nearly all actives have a fitted effect of over 55% in size
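Compound effects on proliferation are scored in DT40 Tdp1-/-;hTDP1 cells in the absence of CPT. ATP levels (CellTiter-Glo luminescence) are recorded after a ≥48 hr, 37 °C incubation.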
MCF10A rereplic: A quantitative high throughput screen for small molecules that induce DNA re-replication in MCF 10a normal breast cells; MCF 10A DNA re-replication, Hoechst nuclear intensity, 48 h; Potency, µM (series often up to 46.1 µM), most hits filed as activators; 350,000 tested, 2.9% active; AID 624296, 2012; further: nearly all actives have a fitted effect of over 50% in size
Chronic BCR inh: qHTS Assay to Find Inhibitors of Chronic Active B-Cell Receptor Signaling | Potency, µM (doses to about 46.1 µM), most hits filed as inhibitors | ABC-DLBCL IkBa-CBG/CBR reporter, luminescence ratio, 4 h | AID 493014, 2011 | 340,000 tested, 0.05% active; active means well fitted inhibition curve with a large enough effect in the signal ratio, with a control signal flat, not every such curve was filed as active; inconclusive means small, poorly fitted or top-dose-only effect, or effect the other way, or a change in a side signal; the % refers to the signal ratio
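TMD8 human ABC-DLBCL cells with doxycycline-inducible IκBα–green luciferase fusion and unfused red luciferase, in 0.5% FBS medium; compounds up to 46 uM, 4 h at 37C. Green/red luminescence ratio, filter-overlap corrected, fitted to concentration-response curves.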
DT40 TDP1 CPT: qHTS for Inhibitors of human tyrosyl-DNA phosphodiesterase 1 (TDP1): qHTS in cells in presence of CPT; chicken DT40 Tdp1-/-;hTDP1 cells + 20 nM CPT, ATP luminescence, 48 h; Potency, µM (highest dose often 46.2 µM), usual class: inhibitors; 420,000 tested, 12% active; further: nearly all actives have a fitted effect of over 55% in size
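Chicken DT40 Tdp1-/- cells stably complemented with human TDP1 were seeded at 400 cells/well in medium containing 20 nM camptothecin, exposed to pin-transferred compounds, and grown at 37 °C for at least 48 hr. Viability was read as ATP luminescence.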
IL-1B inflam inh: qHTS for Inhibitors of Inflammasome Signaling: IL-1-beta AlphaLISA Primary Screen | THP-1 LPS/ATP IL-1B secretion, AlphaLISA, 16 h; active compounds read low | activity change, % at 57.5 µM | 360,000 tested, 4.7% active | AID 743279, 2014; in the data active means activity change below about -50%; inconclusive means mostly about -30% to -49%
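Secreted IL-1B measured by AlphaLISA bead assay after 16 h compound exposure of THP-1 cells; compounds (final up to 57.5 uM) added 1 h before LPS (250 ng/mL) and ATP (1.25 mM) stimulation; lower signal means less secretion.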
SW480 rerep: A quantitative high throughput screen for small molecules that induce DNA re-replication in SW480 colon adenocarcinoma cells | Potency, µM (series often up to 46.1 µM), actives largely listed as activators | 340,000 tested, 1.8% active | SW480 DNA re-replication, Hoechst DNA content imaging, 48 h; further: nearly all actives have a fitted effect of over 55% in size
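Cells (250 per well) received 23 nL compound or DMSO by pin tool and were kept 48 hr at 37 C, 5% CO2. Nuclei were then stained with Hoechst for 40 min and scanned for DNA content.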
Hits are given with their value; – = inactive; ? = inconclusive; · = no result given; ! = a repeat was not active; [ ] = another dose, or the depositor's remark. Unless noted, the call rests on the fitted dose curve; in most records, active means well fitted curve in the direction sought with a large enough effect; inconclusive means small, poorly fitted or top-dose-only effect, or another doubt; inactive means no such curve, though single readings can be large; an effect the other way counts as inactive or inconclusive.

SMILES | TDP1 cell noCPT | MCF10A rereplic | Chronic BCR inh | DT40 TDP1 CPT | IL-1B inflam inh | SW480 rerep
COc1ccccc1Cc1c(C(C)(C)C)nc2c3ccccc3ccn12 | 2.6µM | · | · | 3.3µM | ? | ·
COc1ccc(-n2c(-c3ccccc3)cc3c2CCCC3=O)cc1 | ? | ? | ? | – | – | –
COc1ccc(NC(=O)CSc2nc(-c3cccs3)cc(C(F)(F)F)n2)cc1OC | 2.3µM | · | ? | 4.6µM | · | ·
O=C1CC(c2ccc(O)cc2)Oc2cc(O)ccc21 (stereo not given) | – | – | · | – | – | –
COCCn1c(SCC(=O)c2ccc(F)cc2)nc2cc(C(=O)NC3CCCC3)ccc2c1=O | – | · | · | – | · | ·
O=C(COC(=O)C1CC1)NC(=O)c1ccccc1 | – | – | – | ? | – | –
CC1(C(=O)Nc2ccccc2F)CCN1C(=O)Cc1cc(F)ccc1F (stereo not given) | ? | · | · | – | – | ·
Cc1cc(C)cc(N2C(=O)CC(Cn3nc(C)cc3C)C2=O)c1 (stereo not given) | – | – | – | ? | – | –
COc1ccc(Br)cc1C(C[N+](=O)[O-])c1c(N)n(C)c(=O)n(C)c1=O (stereo not given) | 3.7µM | ? | ? | 3.7µM | -83 | –
Cc1cccc(OCc2nnc(SCC(=O)NC3CCCCC3)n2C)c1 | – | – | – | – | – | –
COc1cccc(N2CCN(CC(=O)Nc3ccccc3C(=O)NCCc3ccccc3)CC2)c1 | 18.4µM | – | – | 20.6µM | ? | –
Cc1ccc(S(=O)(=O)Nc2ccc(C(=O)Nc3ccncc3)cc2)cc1 | ? | – | – | 15µM | – | 3.3µM
CCOC(=O)[C@H]1[C@H]2COc3ccc(Br)cc3[C@@H]2N2C(=O)CN(Cc3ccc(F)cc3)C(=O)[C@@]12C | 21µM | ? | ? | ? | – | –
Cc1cccc(C)c1NC(=O)C(C)N1CCCCC1 (stereo not given) | – | – | – | – | – | –
COc1ccc(C2CC3(CC(C)(C)NC(=S)N3)Oc3cc(O)cc(C)c32)cc1 (stereo not given) | 8.2µM | – | ? | 9.2µM | – | –
COC(=O)CSc1ncnc2c1sc1nc(N3CCOCC3)c3c(c12)CCCC3 | – | ? | ? | – | – | –
COc1cc(/C=N/Nc2nc3ccccc3[nH]c2=O)ccc1O | – | – | ? | – | – | ?
O=C1/C(=C\c2ccc(Cl)cc2)CCC1CNc1ccc(Cl)cc1 (stereo not given) | 2.59µM | 5.8µM | · | 2.31µM | -56.9 | ?
O=C1NC[C@H](CCCCN2C[C@H](Cc3ccc(O)cc3)N(Cc3ccccc3)C(=O)C2=O)N(CC2CCCCC2)C1=O | – | · | · | – | – | ·
Cc1csc(NC(=O)/C=C/c2ccc(C)o2)n1 | – | – | ? | – | – | –
O=C(NCc1ccco1)c1cc([N+](=O)[O-])ccc1N1CCOCC1 | – | – | – | – | – | –
CN(C)Cc1ccccc1-c1cccc2nccn12 | – | · | · | – | – | ·
CC(=O)N1CCc2cc(Br)cc(S(=O)(=O)CCC(=O)N3CCN(c4ccccc4)CC3)c21 | – | · | · | – | · | ·
OC1(c2ccc(Cl)cc2)CN(c2ccccc2)C2=[N+]1CCS2 (stereo not given) | ? | – | – | – | -78 | ?
CC(C)CN(C(=O)c1cc(Cl)nc2ccccc12)C1CCS(=O)(=O)C1 (stereo not given) | – | – | – | – | – | –
SMILES | TDP1 cell noCPT | MCF10A rereplic | Chronic BCR inh | DT40 TDP1 CPT | IL-1B inflam inh | SW480 rerep
Cc1ccc(-n2c3nc(=O)[nH]c(=O)c-3cc3c(C)nn(-c4ccccc4)c32)cc1Cl | – | · | · | – | · | ·
Cc1ccc(CN(C)C(=O)c2cc(COc3ccc(F)cc3Cl)on2)o1 | – | – | – | ? | – | –
Cc1cccc(N2CCN(C(c3ccc(F)cc3)c3nnc(-c4ccccc4)o3)CC2)c1C (stereo not given) | 16µM | · | · | ? | · | ·
CC1CCCN(Cc2c(O)ccc3c(=O)c(-c4ccc(Cl)cc4)c(C(F)(F)F)oc23)C1 (stereo not given) | – | · | · | – | · | ·
COc1ccc2[nH]cc(CCNC(=O)c3cnn(-c4ccc(C)cc4)c3C3CCN(C(=O)OC(C)(C)C)CC3)c2c1 | 5.2µM | · | · | 9.2µM | · | ·
CCOC(=O)c1sc(NC(=O)c2ccccc2)cc1C | ? | – | ? | ? | ? | –
Cc1ccc(N=Nc2ccc(O)c3ncccc23)cc1 | 13µM | ? | ? | 13µM | – | 1.2µM
C=CCn1c(C)cc(C(=O)Cn2c(C(C)O)nc3ccccc32)c1C (stereo not given) | 9.2µM | – | – | 21µM | – | –
CC(C)c1ccc(C2N3CC4([N+](=O)[O-])CN2CC([N+](=O)[O-])(C3)C4(C)C)cc1 (stereo not given) | ? | – | ? | 8.2µM | – | –
CCN(CC)CCOc1ccc(/C(=C(\Cl)c2ccccc2)c2ccccc2)cc1 | 15µM! | 5.2µM | – | ? | – | –
CS(=O)(=O)Nc1ccccc1C(=O)Nc1cc(Cl)cc(Cl)c1 | 18µM | – | – | 18µM | -56 | –
CCC(C)(C)NC(=O)C(c1ccccc1)N(Cc1cccs1)C(=O)Cn1nnc2ccccc21 (stereo not given) | ? | ? | · | 18µM | – | –
Cc1cccc(N2CCN(C(=O)Cc3ccccc3[N+](=O)[O-])CC2)c1C | 21µM | – | – | – | – | –
Cc1ccc(S(=O)(=O)N2C[C@]3(O)C[C@@H]4C(=O)N(c5ccccc5)C(=O)[C@@H]4C[C@]3(OC(=O)Nc3cccs3)C2)cc1 | ? | · | · | ? | – | ·
CN1c2ccccc2C(C)(C)C12CC(c1cccc(S(=O)(=O)N3CCCC3)c1)=NO2 (stereo not given) | 16µM | – | – | ? | – | –
COc1ccccc1-c1nn(-c2ccccc2)cc1C(=O)NCC(c1ccco1)N1CCCC1 (stereo not given) | ? | – | – | ? | – | –
NC(=O)c1cc(NC(=O)CCNS(=O)(=O)c2cccc(C(F)(F)F)c2)cc(C(N)=O)c1 | – | – | – | – | – | –
CCC(Sc1nnc(-c2ccc(C)c(Cl)c2)n1CC)C(=O)Nc1nccs1 (stereo not given) | 14.6µM | – | – | 18.4µM | – | –
COc1cccc(C2C=C(c3ccccc3)Nc3c(C(=O)Nc4ccccc4)cnn32)c1OC (stereo not given) | 15µM | · | · | 16µM | · | ·
O=C1NCC(O)=C1C=NC12CC3CC(CC(C3)C1)C2 | – | 15µM | ? | – | – | ?
O=C(/C=C/c1ccc2c(c1)OCO2)Nc1nc(-c2ccc(F)cc2F)cs1 | · | – | – | · | · | –
O=C(CSc1nccn1Cc1ccc(F)cc1)Nc1nc2ccccc2s1 | 23µM | · | · | 18µM | · | ·
COc1ccc(N(CC(=O)NCCSc2ccccc2)S(=O)(=O)c2ccccc2)c(OC)c1 | 13µM | ? | – | ? | – | ?
